According to PubChem BioAssay AID763 (NMMLSC, 2007):

target: fMet-Leu-Phe receptor (Homo sapiens) (UniProt P21462); experiment: FPR1 fluorescent ligand binding inhibitors, SAR follow-up, selectivity assay for FPRL1 ligand SAR project, cell-based, single concentration (AID 763); settings: FPR1-expressing cells, hits give high values; at 5.4 µM unless noted
Sequence (P21462 whole entry, looked up): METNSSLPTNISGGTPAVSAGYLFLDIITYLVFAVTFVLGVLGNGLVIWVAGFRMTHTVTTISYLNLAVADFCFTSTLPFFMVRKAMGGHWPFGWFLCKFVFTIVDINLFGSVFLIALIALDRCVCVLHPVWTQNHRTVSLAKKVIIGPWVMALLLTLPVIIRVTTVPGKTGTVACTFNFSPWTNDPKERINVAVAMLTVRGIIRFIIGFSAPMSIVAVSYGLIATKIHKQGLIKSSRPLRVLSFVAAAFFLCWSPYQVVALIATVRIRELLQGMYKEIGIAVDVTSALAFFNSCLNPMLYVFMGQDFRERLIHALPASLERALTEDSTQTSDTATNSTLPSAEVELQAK

inhibition, inactive:
Fc1ccc(-c2cc(C(F)(F)F)nc(N3CCN(C(c4ccccc4)c4ccccc4)CC3)n2)cc1 1.3% [at 4.5 µM], CCOC(=O)N1CCN(c2nc(-c3ccc(Cl)cc3)cc(C(F)(F)F)n2)CC1 -2.8%, COc1ccc(-c2cn3cccnc3n2)cc1NC(=O)c1ccccc1Br 0.1% [at 5.3 µM], CC1(C)CC(=O)c2cnc(N3CCN(Cc4ccc5c(c4)OCO5)CC3)nc2C1 11.3% [at 5.6 µM], Clc1ccccc1N1CCN(c2nc(-c3ccccc3)c3cc(Br)ccc3n2)CC1 2.1% [at 4.6 µM], CCN1CCN(c2nc(-c3cccc(Cl)c3)c3c(n2)-c2ccccc2OC3)CC1 -9.4% [at 5.5 µM], CCOc1ccc(C(=O)Nc2cc(-c3cn4cccnc4n3)ccc2OC)cc1 -6.6% [at 5.7 µM], COc1ccc(-c2cn3cccnc3n2)cc1NC(=O)c1cc(Br)ccc1Cl -4% [at 4.9 µM], O=C(O)CCCC(=O)N1CCN(c2nc(-c3ccccc3)c3ccccc3n2)CC1 -2.1% [at 5.5 µM], CC(=O)N1CCN(c2nc(-c3ccccc3)c3cc(Cl)ccc3n2)CC1 2.2% [at 6.1 µM], Cc1ccc(-c2cc(C(F)F)nc(N3CCN(c4cccc(Cl)c4)CC3)n2)cc1 2.7%, COc1ccc(-c2cn3cccnc3n2)cc1NC(=O)Cc1ccccc1 -1.4% [at 6.2 µM], COc1ccc(-c2cn3cccnc3n2)cc1NC(=O)C(C)C -8.8% [at 7.2 µM]
